The values below come from PubChem BioAssay AID1945 (The Scripps Research Institute Molecular Screening Center, 2009).

In general, inhibition refers to the change of the read-out against control, counted positive when it falls.

Screen size: about 1,600 compounds; about 65 (4%) were called active. The list is a sample of the results. Values without a mark were called inactive. Cut-off read from the data, not from the text of the source: active = inhibition above about 37%; inactive = the rest.

The nature of this test: compounds displacing fluorescent DNA intercalator, artefact control for HCV NS3 helicase inhibitor project, biochemical, FID fluorescence, triplicate (AID 1945).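 Note: 0% = vehicle and 100% = reference compound; higher means more displacement of ethidium bromide from the DNA hairpin.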 The note with it: DNA fluorescent intercalator displacement, at 7.9 µM, hits give high values.
For the compound `O=C(c1cccc(-n2cccc2)c1)N1CCN(S(=O)(=O)c2ccc(F)cc2)CC1`, the inhibition is -4.45%.

With `c1ccc(CSc2nnc(-c3ccco3)c(-c3ccco3)n2)cc1`, the inhibition was 32.8%. Next, `CCOc1ccc(C2C3=C(CCCC3=O)N(CC(=O)O)C3=C2C(=O)CCC3)cc1`: 7.44%; `COc1cc(C2CC(=O)N3CN(Cc4ccccc4)CSC3=C2C#N)ccc1OCc1ccccc1` (stereo not given): -15.9%; `O=c1c2c(-c3ccccc3)ccnc2[nH]n1-c1ccccc1`: 1.8%. Next, `Cc1ccc(C(CC(=O)O)Nc2nc(N3CCCCC3)nc(N3CCCCC3)n2)cc1` (stereo not given): -62.5%; `COc1cc(C2C(C(=O)c3ccco3)=C(O)C(=O)N2c2cc(C)on2)ccc1OCc1ccccc1` (stereo not given): -1.69%. Next, `Cc1ccccc1Nc1nnc(SCC(=O)c2cc3ccccc3o2)s1`: -3.69%; `CCOC(=O)c1nnn(-c2nc(OC)nc(N(C)C)n2)c1-c1ccccc1`: -39.7%. Regarding `Cc1cc(O)c(C(=O)/C=C/c2c(F)c(F)c(F)c(F)c2F)c(=O)o1`, the inhibition was 3.73%. With `CC(=O)Nc1ccc(Nc2c3ccccc3nc3ccccc23)cc1` the figure was 79.8% (active); with `CCOC(=O)C1=C(O)/C(=C/c2cc(C)n(-c3ccccc3)c2C)N=C1C`, -10.6%. Next, `N#C/C=C(/c1ccc(F)cc1)N1CCOCC1`: 14%; `COc1cc(/C=C2/C(=O)NN(c3cccc(Cl)c3)C2=O)cc(Br)c1O`: 8.6%. On to `CNS(=O)(=O)c1cccc(C(=O)NC2CCCc3ccccc32)c1` (stereo not given), for which the inhibition is -7.17%. Next, `CC(C)c1ccc(Nc2nnc(SCC(=O)c3nnc(-c4ccccc4)o3)s2)cc1`: 8.51%; `NS(=O)(=O)c1ccc(-c2ccc(/C=C3\SC(=O)NC3=O)o2)cc1`: 1.16%; `Cc1[nH]n(C(N)=S)c(=O)c1N=Nc1ccc(Cl)cc1Cl`: -8.84%. With `Cc1ccc(C)c(-n2c(SCC(=O)O)nc3sc4c(c3c2=O)CCCC4)c1`, the inhibition was -27.8%. Consider `Cc1occc1C(=O)N/N=C/c1ccc(-c2cccc([N+](=O)[O-])c2)o1`, for which the inhibition is 1.25%. With `COc1ccc(C)cc1-n1nnnc1SCC(=O)c1cc(C)n(Cc2ccco2)c1C` the figure was -39%. Turning to `Cc1cccc(NC(=O)c2sc3nc4c(c(-c5ccco5)c3c2N)CCC4)c1`, the inhibition was -11.3%. In the case of `O=C1N/C(=C/c2cccn2-c2ccccc2)C(=O)N1c1cccc(Cl)c1`, the inhibition was 12.2%. Next, `COc1ccc(OCC(=O)Nc2nnc(-c3ccco3)s2)cc1`: -1.45%; `Cc1ccc(-c2nn(-c3ccccc3)cc2/C=C2\SC(=S)N(CCCCCC(=O)O)C2=O)o1`: 9.08%; `Fc1ccc(-c2ccc(-c3nn4c(-c5ccco5)nnc4s3)o2)cc1`: -13.2%. With `O=c1[nH]c(/C=C\c2cccc(C(F)(F)F)c2)nc(O)c1[N+](=O)[O-]` the figure was -2.48%; with `O=C1NN(c2ccccc2)C(=O)/C1=C/c1ccc(-c2cccc(C(=O)O)c2)o1`, -0.74%; with `Cc1ccc(C(=O)O)cc1-c1ccc(/C=C2\SC(=O)N(CC(=O)Nc3ccc4c(c3)OCO4)C2=O)o1`, 1%. Next, `CS(=O)(=O)c1ccc2c(c1)SC1=NC(=O)/C(=C/c3ccco3)C(=N)N12`: -2.29%. `O=C(CCl)NNc1cccc(Cl)n1`: the inhibition is 11.2%. Next, `Nc1ccc2nc3c(=O)[nH]c(=S)[nH]c3nc2c1`: -8.12%; `COCCNC(=O)Nc1ccc2nc(-c3ccco3)c(-c3ccco3)nc2c1`: 18.2%. Regarding `CS/C(=C\C(=O)c1ccco1)Nc1ccccc1Cl`, the inhibition was -4.94%. With `CC(Oc1ccccc1)C(=O)Nc1oc(-c2ccco2)c(-c2ccco2)c1C#N` (stereo not given) the figure was 13.9%; with `CN(C)c1ccc(N/C=C/C(=O)C(F)(F)F)cc1`, 17.8%; with `O=C(N/N=C/c1ccco1)c1csc2c1CCCC2`, -7.05%. On to `CCOc1ccc(C(C(=O)NCCOC)N(CCOC)C(=O)CCC(=O)Nc2ccccn2)cc1` (stereo not given), for which the inhibition is -24.9%. With `COc1cccc(CNC(=O)c2nnn(CC(=O)Nc3cc(Cl)ccc3C)c2N)c1` the figure was 9.61%; with `COc1ccc(/C=C(\NC(=O)c2ccc(OCC(C)C)cc2)C(=O)OCc2ccco2)cc1`, -43.9%. For `COc1ccccc1N1CCN(C(=O)CCS(=O)(=O)c2ccc3c(c2)NC(=O)C(C)S3)CC1` (stereo not given), the inhibition is -36.4%.

On to `O=[N+]([O-])c1cc(Cl)cc(/C=N/NC(=S)Nc2cc(S(=O)(=O)N3CCOCC3)ccc2Cl)c1O`, for which the inhibition is -2.03%. Turning to `CCC1C/C(=C/c2cccs2)C(=O)/C(=C/c2cccs2)C1` (stereo not given), the inhibition is -0.49%. Turning to `Cc1cc(N2C(=O)C(O)=C(C(=O)c3ccc(C)o3)C2c2ccc(OCc3ccccc3)cc2)no1` (stereo not given), the inhibition was -15.8%. Consider `Cc1ccc(OCC(=O)c2cc(C)n(Cc3ccco3)c2C)c([N+](=O)[O-])n1`, for which the inhibition was -9.01%. In the case of `CCN(CC)CCOc1ccc2c(c1)C(=NNC(=O)c1ccccn1)c1cc(OCCN(CC)CC)ccc1-2`, the inhibition was 94.3% (active).

As for `Clc1ccccc1CSc1nnc(-c2ccco2)c(-c2ccco2)n1`, the inhibition was 72.2% (active). As to `COc1ccc(NC(=O)CSc2ccc(-c3ccco3)nn2)c(OC)c1`, the inhibition is 0.58%. As to `CSc1c(SCc2ccccc2)cnn(Cc2ccccc2)c1=O`, the inhibition is -16.1%. Next, `Cc1cc(C)c2nc(-c3ccco3)cc(C(=O)O)c2c1`: -5.42%; `COc1ccc(/C=C2\SC(=S)N(CCC(=O)Nc3cccc(C(=O)O)c3)C2=O)cc1OC`: 15.4%. Regarding `Cc1ccc(SC(CC(=O)c2ccc(C(C)(C)C)cc2)C(=O)O)cc1` (stereo not given), the inhibition is -10.2%. Consider `Cc1nn2c(c1-c1ccccc1)N=C(c1ccco1)CC2c1ccccc1` (stereo not given), for which the inhibition was -5.96%. Turning to `COc1cccc(C(=O)CC(=O)C(=O)Nc2ccc([N+](=O)[O-])cc2C)c1`, the inhibition is 2.14%. Regarding `CC(C)c1ccc(C2C(C(=O)c3ccco3)=C(O)C(=O)N2CC2CCCO2)cc1` (stereo not given), the inhibition is -21.9%.
